For assay [1], the target named is T1, Methionyl-tRNA synthetase, putative (Leishmania donovani (strain BPK282A1)) (UniProt E9BF75).
T1 sequence (whole entry): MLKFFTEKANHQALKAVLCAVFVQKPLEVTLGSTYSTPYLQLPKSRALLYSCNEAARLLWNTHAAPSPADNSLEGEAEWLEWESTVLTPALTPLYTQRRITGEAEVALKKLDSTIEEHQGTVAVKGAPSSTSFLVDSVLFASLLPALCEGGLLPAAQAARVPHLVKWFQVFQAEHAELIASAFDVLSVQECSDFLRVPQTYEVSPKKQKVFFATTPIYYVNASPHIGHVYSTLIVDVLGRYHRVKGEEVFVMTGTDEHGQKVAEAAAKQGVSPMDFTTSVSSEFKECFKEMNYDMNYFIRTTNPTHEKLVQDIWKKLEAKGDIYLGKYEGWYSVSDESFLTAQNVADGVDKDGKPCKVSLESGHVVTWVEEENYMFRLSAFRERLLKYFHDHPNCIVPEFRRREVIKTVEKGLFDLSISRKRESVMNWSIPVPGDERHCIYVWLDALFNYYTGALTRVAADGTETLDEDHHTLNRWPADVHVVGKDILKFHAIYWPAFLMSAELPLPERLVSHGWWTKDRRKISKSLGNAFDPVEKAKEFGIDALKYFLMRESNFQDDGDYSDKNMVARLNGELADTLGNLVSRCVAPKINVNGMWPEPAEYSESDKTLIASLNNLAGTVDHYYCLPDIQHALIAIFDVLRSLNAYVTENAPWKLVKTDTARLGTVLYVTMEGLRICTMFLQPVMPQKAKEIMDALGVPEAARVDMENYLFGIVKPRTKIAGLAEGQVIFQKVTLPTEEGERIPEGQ
In words: Leishmania donovani Methionine tRNA synthetase (LdMetRS):v7. Dose response assay. It is filed as functional. Details: conc 80 nM, time 150 minutes.

The target of assay [2] is Protein translocase subunit SecA (Escherichia coli (strain K12)) (UniProt P10408). Description: Assay to Identify E. coli SecA ATPase Inhibitors. The class given is functional. Details: scale not given: direction of the effect not stated beside the values. The note with it: 30 µM.
Protein translocase subunit SecA (Escherichia coli (strain K12)), sequence (P10408 whole entry): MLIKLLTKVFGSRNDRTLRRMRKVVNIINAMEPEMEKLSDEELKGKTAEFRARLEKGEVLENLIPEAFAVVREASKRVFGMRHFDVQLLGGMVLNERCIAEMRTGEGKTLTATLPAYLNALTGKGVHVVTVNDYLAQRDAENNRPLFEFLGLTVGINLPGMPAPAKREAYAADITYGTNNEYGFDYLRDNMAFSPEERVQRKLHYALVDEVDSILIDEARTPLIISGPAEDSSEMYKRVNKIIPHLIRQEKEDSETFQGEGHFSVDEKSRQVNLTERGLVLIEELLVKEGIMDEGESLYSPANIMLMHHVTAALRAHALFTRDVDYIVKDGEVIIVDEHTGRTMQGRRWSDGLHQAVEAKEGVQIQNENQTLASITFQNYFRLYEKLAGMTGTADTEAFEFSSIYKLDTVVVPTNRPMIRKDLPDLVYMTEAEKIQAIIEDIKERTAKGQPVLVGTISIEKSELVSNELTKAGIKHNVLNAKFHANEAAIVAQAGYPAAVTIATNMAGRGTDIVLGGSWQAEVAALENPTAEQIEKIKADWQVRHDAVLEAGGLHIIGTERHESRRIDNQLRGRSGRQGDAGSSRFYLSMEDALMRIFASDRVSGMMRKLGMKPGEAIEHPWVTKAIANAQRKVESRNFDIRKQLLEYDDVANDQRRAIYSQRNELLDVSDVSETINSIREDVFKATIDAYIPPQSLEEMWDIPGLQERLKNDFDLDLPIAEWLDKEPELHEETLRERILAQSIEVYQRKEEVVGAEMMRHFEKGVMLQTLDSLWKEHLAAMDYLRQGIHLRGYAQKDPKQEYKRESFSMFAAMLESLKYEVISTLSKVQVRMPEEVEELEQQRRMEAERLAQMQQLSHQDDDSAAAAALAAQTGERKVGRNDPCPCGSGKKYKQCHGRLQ
The target in assay [3] is T2, Ubiquitin-activating enzyme e1, putative (Leishmania donovani (strain BPK282A1)) (UniProt E9BSI1).
T2 sequence (whole entry): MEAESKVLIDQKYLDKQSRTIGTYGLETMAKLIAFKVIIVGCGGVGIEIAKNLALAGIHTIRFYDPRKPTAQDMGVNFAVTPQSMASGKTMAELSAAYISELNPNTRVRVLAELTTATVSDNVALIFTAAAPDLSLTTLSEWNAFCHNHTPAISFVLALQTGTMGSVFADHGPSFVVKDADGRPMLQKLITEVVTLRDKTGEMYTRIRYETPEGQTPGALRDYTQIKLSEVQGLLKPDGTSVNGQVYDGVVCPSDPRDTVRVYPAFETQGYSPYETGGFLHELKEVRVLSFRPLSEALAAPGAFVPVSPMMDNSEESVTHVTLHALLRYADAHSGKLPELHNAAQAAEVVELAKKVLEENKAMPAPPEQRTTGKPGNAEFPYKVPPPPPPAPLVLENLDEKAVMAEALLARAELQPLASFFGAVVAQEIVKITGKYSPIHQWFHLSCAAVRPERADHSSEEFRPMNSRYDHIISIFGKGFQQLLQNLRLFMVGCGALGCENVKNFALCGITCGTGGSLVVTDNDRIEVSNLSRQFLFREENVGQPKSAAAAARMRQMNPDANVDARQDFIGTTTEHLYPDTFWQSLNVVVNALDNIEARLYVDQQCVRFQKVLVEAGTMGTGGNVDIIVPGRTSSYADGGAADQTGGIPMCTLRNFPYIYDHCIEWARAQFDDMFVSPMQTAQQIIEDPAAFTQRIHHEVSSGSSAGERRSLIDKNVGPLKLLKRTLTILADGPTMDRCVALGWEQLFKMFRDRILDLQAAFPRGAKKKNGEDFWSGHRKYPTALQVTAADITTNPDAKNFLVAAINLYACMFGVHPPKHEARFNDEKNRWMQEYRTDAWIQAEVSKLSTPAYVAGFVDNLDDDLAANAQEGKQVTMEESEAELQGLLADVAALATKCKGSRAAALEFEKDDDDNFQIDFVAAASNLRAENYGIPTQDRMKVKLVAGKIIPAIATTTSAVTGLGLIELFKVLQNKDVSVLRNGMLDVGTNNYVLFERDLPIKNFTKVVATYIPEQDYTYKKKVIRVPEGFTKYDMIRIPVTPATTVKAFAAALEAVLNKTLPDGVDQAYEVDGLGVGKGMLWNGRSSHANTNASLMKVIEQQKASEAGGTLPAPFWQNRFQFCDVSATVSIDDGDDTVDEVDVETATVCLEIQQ
In words: Leishmania donovani Ubiquitin Activating Enzyme (LdE1). Further details: scale not given: direction of the effect not stated beside the values. To be noted: 30 µM. The class given is functional.

Assay [4] has as its target AMP-activated protein kinase, AMPK (Homo sapiens) (UniProt P54646+O43741+P54619+Q9UGJ0+Q9Y478+Q13131+Q9UGI9). In words: AMP-dependent Kinase enzyme assay. An in vitro enzyme assay that detects ADP turnover that is directly proportional to AMPK activity. This uses naive AMPK that is activated during the assay with MK-8722. The class given is functional. Details: scale not given: direction of the effect not stated beside the values. The note with it: 30 µM.

Assay [5] deals with Sialic acid-binding Ig-like lectin 9 (Homo sapiens) (UniProt Q9Y336). In words: Hs-Siglec9 ALPHAscreen SOP 20170721. Further details: scale not given: direction of the effect not stated beside the values. To be noted: 10 µM. On the technique in general: Alpha assays give light when donor and acceptor beads are brought close together.
Sialic acid-binding Ig-like lectin 9 (Homo sapiens), sequence (Q9Y336 whole entry): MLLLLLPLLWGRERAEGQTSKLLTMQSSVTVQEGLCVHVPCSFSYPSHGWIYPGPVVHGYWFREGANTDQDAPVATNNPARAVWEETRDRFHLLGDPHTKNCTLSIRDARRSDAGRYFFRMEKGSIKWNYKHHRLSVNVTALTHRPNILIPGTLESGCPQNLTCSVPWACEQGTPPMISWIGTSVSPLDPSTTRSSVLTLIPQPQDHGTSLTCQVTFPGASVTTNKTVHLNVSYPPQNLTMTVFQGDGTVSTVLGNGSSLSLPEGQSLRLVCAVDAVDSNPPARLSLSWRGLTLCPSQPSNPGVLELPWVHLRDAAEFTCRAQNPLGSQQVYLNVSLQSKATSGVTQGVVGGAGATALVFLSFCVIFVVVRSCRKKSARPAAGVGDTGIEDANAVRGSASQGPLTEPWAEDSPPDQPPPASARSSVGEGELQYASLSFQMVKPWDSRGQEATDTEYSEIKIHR
The next assay relates to Trypanosoma cruzi. In words: Trypanosoma cruzi phosphomannomutase and mannose-1-phosphate guanylyltransferase assay. It is filed as functional. Further details: scale not given: direction of the effect not stated beside the values. To be noted: 10 µM.
The target in assay [6] is T3, Arginase-2, mitochondrial (Homo sapiens) (UniProt P78540).
T3 sequence (whole entry): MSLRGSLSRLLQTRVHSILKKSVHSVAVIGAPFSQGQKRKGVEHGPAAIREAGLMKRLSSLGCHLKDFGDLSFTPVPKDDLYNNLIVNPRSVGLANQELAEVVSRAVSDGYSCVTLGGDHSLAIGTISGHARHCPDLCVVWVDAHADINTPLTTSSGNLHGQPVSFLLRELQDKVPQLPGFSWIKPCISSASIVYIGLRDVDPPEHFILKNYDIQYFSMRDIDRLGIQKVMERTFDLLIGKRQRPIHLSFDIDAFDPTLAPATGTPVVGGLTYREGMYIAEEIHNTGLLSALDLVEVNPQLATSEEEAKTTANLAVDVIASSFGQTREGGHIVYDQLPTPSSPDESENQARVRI
Description: in vitro enzyme assay to detect the production of urea directly proportional to the activity of Arginase II. It is filed as functional. Details: scale not given: in the data most compounds retested in dose-response had high values. To be noted: 33.3 µM.

Assay [7] addresses T4, Proteasome subunit beta (Trypanosoma cruzi) (UniProt O96673).
T4 sequence (whole entry): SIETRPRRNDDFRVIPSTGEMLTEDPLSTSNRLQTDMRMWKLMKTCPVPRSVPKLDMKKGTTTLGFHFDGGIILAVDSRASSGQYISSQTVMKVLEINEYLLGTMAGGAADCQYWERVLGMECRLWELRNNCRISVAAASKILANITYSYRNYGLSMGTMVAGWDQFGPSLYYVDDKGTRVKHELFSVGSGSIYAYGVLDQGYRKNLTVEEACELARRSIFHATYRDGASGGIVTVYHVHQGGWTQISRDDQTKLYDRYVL
In words: Trypanosoma cruzi proteasome chymotrypsin-like activity (TcProtChymo) assay. It is filed as functional. Details: scale not given: in the data most compounds retested in dose-response had high values. The note with it: 9.37 µM.

The species named for another assay is Homo sapiens. Description: To identify inhibition of the IFN signalling (Jak-Stat) pathway via expression of an eGFP reporter gene under the control of an IFN-stimulated response element (ISRE) containing MxA promoter. It is filed as functional. Further details: scale not given: direction of the effect not stated beside the values. The note with it: 30 µM. (A reporter such as luciferase makes a cellular process visible.)

Assay [8] concerns the target T5, Tyrosyl-tRNA synthetase, putative (Trypanosoma cruzi (strain CL Brener)) (UniProt Q4DSP6).
T5 sequence (whole entry): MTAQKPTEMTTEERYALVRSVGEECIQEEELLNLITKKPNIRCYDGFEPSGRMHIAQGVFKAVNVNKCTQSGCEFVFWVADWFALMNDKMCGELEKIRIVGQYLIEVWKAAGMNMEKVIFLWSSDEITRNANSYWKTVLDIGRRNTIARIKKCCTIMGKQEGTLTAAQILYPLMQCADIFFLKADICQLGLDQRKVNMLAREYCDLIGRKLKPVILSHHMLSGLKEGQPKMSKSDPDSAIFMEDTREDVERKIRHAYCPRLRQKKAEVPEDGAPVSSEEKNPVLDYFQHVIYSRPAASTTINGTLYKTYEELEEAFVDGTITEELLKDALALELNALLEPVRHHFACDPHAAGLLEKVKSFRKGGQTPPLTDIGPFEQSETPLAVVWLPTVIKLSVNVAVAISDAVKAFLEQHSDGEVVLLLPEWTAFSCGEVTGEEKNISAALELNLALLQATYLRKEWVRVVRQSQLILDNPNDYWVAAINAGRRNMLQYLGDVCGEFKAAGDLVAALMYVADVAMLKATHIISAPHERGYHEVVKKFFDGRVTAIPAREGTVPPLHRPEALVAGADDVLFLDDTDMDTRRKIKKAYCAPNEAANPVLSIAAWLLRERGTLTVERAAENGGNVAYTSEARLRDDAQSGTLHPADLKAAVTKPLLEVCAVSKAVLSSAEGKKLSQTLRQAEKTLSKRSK
In words: Trypanosoma cruzi tyrosyl tRNA synthetase (TcYRS) _High Tyrosine SOP. The note with it: 30 µM. The class given is functional. Further details: scale not given: in the data most compounds retested in dose-response had high values.

Assay [9] has as its target T5, Tyrosyl-tRNA synthetase, putative (Trypanosoma cruzi (strain CL Brener)). In words: Trypanosoma cruzi tyrosyl tRNA synthetase (TcYRS) SOP. It is filed as functional. Details: scale not given: direction of the effect not stated beside the values. To be noted: 30 µM.
Assay [10] addresses Chromo domain-containing protein 1 (Saccharomyces cerevisiae (strain ATCC 204508 / S288c) (Baker's yeast)) (UniProt P32657). In words: ScCHD-1 Enzyme Inhibition Assay. The class given is functional. Further details: scale not given: in the data most compounds retested in dose-response had high values. To be noted: 30 µM.

Structures are written as SMILES. For some assays here: Measured potencies and affinities stand elsewhere.

Chromo domain-containing protein 1 (Saccharomyces cerevisiae (strain ATCC 204508 / S288c) (Baker's yeast)), sequence (P32657 whole entry, the tested form may be a part): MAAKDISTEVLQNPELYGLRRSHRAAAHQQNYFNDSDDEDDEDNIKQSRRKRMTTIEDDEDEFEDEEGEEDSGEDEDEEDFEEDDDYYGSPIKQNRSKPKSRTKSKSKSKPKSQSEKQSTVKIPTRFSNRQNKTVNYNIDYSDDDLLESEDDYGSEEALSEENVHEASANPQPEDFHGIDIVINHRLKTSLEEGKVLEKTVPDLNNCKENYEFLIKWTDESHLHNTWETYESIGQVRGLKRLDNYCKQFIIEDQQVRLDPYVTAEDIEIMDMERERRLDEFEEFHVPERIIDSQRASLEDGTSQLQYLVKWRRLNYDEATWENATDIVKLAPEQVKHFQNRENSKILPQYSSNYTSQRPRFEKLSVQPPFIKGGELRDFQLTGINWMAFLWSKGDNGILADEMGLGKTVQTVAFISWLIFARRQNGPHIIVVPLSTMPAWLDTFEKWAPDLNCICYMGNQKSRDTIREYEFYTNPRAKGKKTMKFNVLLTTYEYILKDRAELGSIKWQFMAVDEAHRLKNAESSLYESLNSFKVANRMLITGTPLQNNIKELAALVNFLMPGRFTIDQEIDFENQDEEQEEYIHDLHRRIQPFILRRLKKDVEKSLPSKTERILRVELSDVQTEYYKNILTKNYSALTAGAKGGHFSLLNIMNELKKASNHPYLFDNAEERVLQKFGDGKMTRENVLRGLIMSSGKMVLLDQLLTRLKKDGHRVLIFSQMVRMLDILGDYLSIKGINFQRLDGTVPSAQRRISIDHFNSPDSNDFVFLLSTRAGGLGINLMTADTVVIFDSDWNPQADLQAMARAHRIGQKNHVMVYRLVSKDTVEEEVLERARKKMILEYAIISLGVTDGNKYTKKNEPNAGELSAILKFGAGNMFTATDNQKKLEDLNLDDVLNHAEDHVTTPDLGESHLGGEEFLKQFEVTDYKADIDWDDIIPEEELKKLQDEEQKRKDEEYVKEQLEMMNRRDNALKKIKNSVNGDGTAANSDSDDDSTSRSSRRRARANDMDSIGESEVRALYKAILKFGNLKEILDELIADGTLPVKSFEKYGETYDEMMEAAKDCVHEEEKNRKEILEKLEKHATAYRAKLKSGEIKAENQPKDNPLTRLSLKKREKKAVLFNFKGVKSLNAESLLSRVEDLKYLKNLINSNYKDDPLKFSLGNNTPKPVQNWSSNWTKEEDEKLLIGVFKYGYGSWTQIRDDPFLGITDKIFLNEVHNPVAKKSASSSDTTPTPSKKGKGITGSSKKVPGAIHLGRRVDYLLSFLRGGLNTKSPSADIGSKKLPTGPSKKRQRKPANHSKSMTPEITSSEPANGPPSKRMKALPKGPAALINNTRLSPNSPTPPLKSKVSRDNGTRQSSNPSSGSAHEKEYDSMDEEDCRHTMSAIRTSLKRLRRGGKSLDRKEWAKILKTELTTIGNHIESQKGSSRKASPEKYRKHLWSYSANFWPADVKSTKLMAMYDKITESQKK

For the molecule `Cc1cc(C)c(CNC(=O)N2CCCC2c2cccn2C)c(=O)[nH]1` (stereo unspecified), the PXC50 in [1] (BOTTOM 1.39525403, HILLSLOPE 1.863289847, MAX_EFFECT 51.97132616, TOP 100.0) is 4.01; in [1] (BOTTOM -10.14330359, HILLSLOPE 0.427510045, MAX_EFFECT 50.72463768, TOP 100.0), 4.22; in assay [1] (MAX_EFFECT 28.8676236), < 4; in [1] (MAX_EFFECT 30.90211132), < 4; in assay [1] (MAX_EFFECT 48.51485149) it was < 4. In addition, the Percent Effect is -1.81% in assay [2]; 8.86% in [3]; 3.05% in [4]; 2.38% in [5]; 2.97% in the assay with Trypanosoma cruzi; 3.66% in [6]. The Percent Effect in assay [7] is 10.6%; in the assay filed under Homo sapiens, -3.9%; in assay [8], 13.5%; in assay [9] it was 27.9%; in assay [10] it was -14.4%.

With `CC(C)Cc1ncc(CNc2cnccc2CO)s1`, the PXC50 in assay [1] (MAX_EFFECT 2.711323764), in [1] (MAX_EFFECT 4.081632653), in assay [1] (MAX_EFFECT 4.798464491), in [1] (MAX_EFFECT 7.246376812) and in assay [1] (MAX_EFFECT 9.632224168) was < 4 throughout.

With `COc1ccccc1C(=O)NC(c1ccccn1)[C@H]1CC[C@H](CN)CC1` (stereo partly specified), the PXC50 in assay [1] (BOTTOM -1.193557467, HILLSLOPE 1.40396169, MAX_EFFECT 57.36568458, TOP 100.0) was 4.08; in assay [1] (BOTTOM -5.444679276, HILLSLOPE 1.669546179, MAX_EFFECT 75.83892617, TOP 100.0), 4.3; in assay [1] (BOTTOM -12.31313032, HILLSLOPE 1.366255023, MAX_EFFECT 79.86111111, TOP 100.0), 4.41; in assay [1] (MAX_EFFECT 0.790513834) it was < 4; in assay [1] (MAX_EFFECT 6.349206349) it was < 4.

The values are drawn from ChEMBL document CHEMBL3988442, “University of Dundee, Small-Polar-MMV Screening Library” (2021).
